The subject of experiment [1] is Plasmodium falciparum Sir2 (PF13_0152, Sir2A). Put plainly: Plasmodium falciparum Sir2A binding compounds – biochemical, small-molecule microarray, 635 nm fluorescence, primary screen (AID 1098).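 Further: score merges spot fluorescence intensity with its signal-to-noise ratio.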 Particulars: fluorescence 635 nm, higher = more signal.
Experiment [2] is described as follows: probe aDKK1 binding to arrayed compounds – biochemical, biotinylated probe, 635/667 nm fluorescence, primary screen (AID 1099).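 Further: score merges 667nm spot fluorescence with signal to noise across triplicate slides; reference of the scale not given here.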 As to conditions: small-molecule microarray, higher = more signal.
Experiment [3] can be described thus: probe aCHRDL2 binding to arrayed compounds – biochemical, biotinylated probe, 635/667 nm fluorescence, primary screen (AID 1100). Particulars: small-molecule microarray, higher = more signal.
A short description of experiment [4]: change in splice reporter luminescence, either direction, cell-based, HEK293, spliceosome inhibition project, primary screen (AID 1101).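 Further: HEK293 cells carrying a splicing-competent luciferase reporter gene; test concentration not given here.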 Particulars: HEK293 splicing luciferase reporter, 24 h, higher = more signal, called active from +8 up or from −8 down.
The target in experiment [5] is Fibroblast growth factor 10 (Homo sapiens) (UniProt O15520). Put plainly: compounds binding fibroblast growth factor 10 – biochemical, small-molecule microarray, 635 nm fluorescence, primary screen (AID 1102). Particulars: FGF10 binding, fluorescence 635 nm, higher = more signal.
Chain of Fibroblast growth factor 10 (Homo sapiens) (O15520 whole entry, looked up): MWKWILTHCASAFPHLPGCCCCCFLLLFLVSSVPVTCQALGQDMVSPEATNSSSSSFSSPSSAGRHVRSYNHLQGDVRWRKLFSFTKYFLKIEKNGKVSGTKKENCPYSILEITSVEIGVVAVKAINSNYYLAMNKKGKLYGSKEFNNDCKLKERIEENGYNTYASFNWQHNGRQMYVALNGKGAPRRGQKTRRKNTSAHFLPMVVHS
Experiment [6] concerns glycogen synthase kinase-3 (GSK3A per assay name; protocol says GSK3B). Description: compounds binding glycogen synthase kinase-3 – biochemical, small-molecule microarray, 635 nm fluorescence, GSK3A, primary screen (AID 1103). Further: the record names both GSK3A and GSK3B. As to conditions: fluorescence 635 nm, higher = more signal.
Experiment [7] deals with Epidermal growth factor receptor (Homo sapiens) (UniProt P00533). Put plainly: compounds binding epidermal growth factor receptor – biochemical, small-molecule microarray, 635 nm fluorescence, primary screen (AID 1104).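 Further: score merges 667 nm emission intensity with spot signal to noise over triplicate slides.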 Particulars: EGFR binding, higher = more signal.
Chain of Epidermal growth factor receptor (Homo sapiens) (P00533 whole entry, looked up): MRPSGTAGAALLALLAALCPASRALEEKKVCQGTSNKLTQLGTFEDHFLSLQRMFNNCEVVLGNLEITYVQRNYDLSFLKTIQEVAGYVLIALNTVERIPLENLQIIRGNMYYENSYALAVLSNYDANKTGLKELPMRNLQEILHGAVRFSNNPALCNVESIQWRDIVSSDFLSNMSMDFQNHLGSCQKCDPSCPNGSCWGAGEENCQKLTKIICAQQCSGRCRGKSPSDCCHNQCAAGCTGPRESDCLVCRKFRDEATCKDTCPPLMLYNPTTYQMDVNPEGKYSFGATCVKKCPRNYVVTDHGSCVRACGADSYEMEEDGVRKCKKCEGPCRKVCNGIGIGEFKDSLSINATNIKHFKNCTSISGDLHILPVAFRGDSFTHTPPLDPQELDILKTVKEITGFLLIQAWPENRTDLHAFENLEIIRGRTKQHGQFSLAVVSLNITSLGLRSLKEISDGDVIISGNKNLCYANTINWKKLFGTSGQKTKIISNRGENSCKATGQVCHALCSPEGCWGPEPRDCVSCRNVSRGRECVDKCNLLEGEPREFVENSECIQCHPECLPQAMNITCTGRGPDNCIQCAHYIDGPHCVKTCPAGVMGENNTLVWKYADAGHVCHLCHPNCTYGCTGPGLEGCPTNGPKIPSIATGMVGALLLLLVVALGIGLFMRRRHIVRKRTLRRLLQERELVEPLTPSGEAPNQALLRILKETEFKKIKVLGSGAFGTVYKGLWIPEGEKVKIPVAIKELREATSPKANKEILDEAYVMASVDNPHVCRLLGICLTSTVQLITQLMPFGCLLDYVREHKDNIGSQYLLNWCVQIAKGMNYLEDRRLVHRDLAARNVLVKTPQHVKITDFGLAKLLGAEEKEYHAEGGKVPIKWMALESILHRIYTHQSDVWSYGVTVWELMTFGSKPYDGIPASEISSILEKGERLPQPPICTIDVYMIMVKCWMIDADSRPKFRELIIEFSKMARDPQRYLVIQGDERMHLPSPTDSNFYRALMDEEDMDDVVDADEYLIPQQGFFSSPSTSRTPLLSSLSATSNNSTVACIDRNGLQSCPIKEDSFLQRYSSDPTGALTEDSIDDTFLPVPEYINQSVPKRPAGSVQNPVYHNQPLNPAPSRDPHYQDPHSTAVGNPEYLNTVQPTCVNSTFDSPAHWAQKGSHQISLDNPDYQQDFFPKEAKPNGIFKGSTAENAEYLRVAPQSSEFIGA
The target in experiment [8] is Follistatin-related protein 3 (Homo sapiens) (UniProt O95633). Description: compounds binding follistatin-related protein 3 – biochemical, small-molecule microarray, 635 nm fluorescence, primary screen (AID 1105).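 Further: score merges emission near 667 nm and signal to noise per printed spot across three slides.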 As to conditions: FSTL3 binding, higher = more signal.
Chain of Follistatin-related protein 3 (Homo sapiens) (O95633 whole entry, looked up): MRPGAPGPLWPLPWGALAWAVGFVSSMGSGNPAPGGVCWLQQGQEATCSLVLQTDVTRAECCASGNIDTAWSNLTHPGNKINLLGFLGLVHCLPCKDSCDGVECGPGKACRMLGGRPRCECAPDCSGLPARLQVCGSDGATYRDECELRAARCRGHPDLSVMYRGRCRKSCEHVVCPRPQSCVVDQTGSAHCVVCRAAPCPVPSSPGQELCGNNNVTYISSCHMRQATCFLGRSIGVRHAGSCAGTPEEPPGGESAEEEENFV
For experiment [9], the target named is Dickkopf-related protein 1 (Homo sapiens) (UniProt O94907). Put plainly: small molecules binding DKK1 protein – biochemical, small-molecule microarray, 635 nm fluorescence scan, primary screen (AID 1106).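 Further: score merges emission near 667 nm with signal to noise over three replicate slides.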 As to conditions: higher = more signal.
Chain of Dickkopf-related protein 1 (Homo sapiens) (O94907 whole entry, looked up): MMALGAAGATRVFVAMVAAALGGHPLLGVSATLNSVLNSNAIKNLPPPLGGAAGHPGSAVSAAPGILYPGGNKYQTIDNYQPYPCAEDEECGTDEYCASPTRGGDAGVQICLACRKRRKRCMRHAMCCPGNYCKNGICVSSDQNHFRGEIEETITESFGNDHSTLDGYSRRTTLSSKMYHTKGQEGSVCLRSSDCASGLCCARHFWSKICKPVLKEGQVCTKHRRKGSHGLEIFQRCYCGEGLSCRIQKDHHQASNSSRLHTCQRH
The subject of experiment [10] is Inhibin beta A chain (activin A). Description: small molecules binding activin A – biochemical, small-molecule microarray, 635 nm fluorescence scan, primary screen (AID 1107).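 Further: mouse activin A protein probed at 4.33 µg/mL on printed slides; score merges bound-protein fluorescence near 667 nm with spot signal-to-noise.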 Particulars: INHBA, higher = more signal.

Structures are written as SMILES. The source made the active and inactive calls.

Take `CC(C)[Si](C#CCCCC#N)(O[C@H](c1ccccc1)c1cn([C@H](C)c2ccccc2)nn1)C(C)C`: the composite z-score was 0.475 in [1]; 0.0086 in experiment [2]; -0.453 in experiment [3]; 0.524 in experiment [5]; 0.973 in experiment [6]; 0.22 in experiment [7]. Besides, the results for the composite z-score in [8], in experiment [9] and in experiment [10] were 1.08, 0.668 and -0.301, respectively. Further, the z-score in experiment [4] was -3.01 (inactive).
`COCCOC(=O)N1C(=O)[C@@]2(c3cc(C#CCC(C(=O)OC)C(=O)OC)ccc31)[C@H](C(=O)N1CCCCCCC1)[C@H]1C(=O)O[C@H](c3ccccc3)[C@H](c3ccccc3)N1[C@@H]2c1ccccc1OCCO`: the composite z-score in experiment [1] came to 1.61; in experiment [2], 2.62; in experiment [3] it was 1.59; in experiment [5] it was 0.547; in [6], 1.32; in experiment [7], 0.893. In addition, the figures for the composite z-score in [8], in experiment [9] and in experiment [10] were 1.67, 0.987 and 1.96, respectively. Also, the z-score in experiment [4] is -0.815 (inactive).
Take `C=CCOC(=O)[C@H]1[C@@H]2C(=O)O[C@@H](c3ccccc3)[C@@H](c3ccccc3)N2[C@@H](c2ccc(OCCOC(=O)[C@H]3C[C@H]4C(=O)NCC(=O)N4[C@H]3c3ccc(O)cc3)cc2)[C@]12C(=O)Nc1ccc(I)cc12`: the composite z-score in experiment [1] is 1.41; in experiment [2], -0.144; in experiment [3], -0.335; in experiment [5], 0.669; in experiment [6] it was 0.821; in [7] it was 0.63. For the same molecule, the composite z-score in [8] came to 0.915; in [9], 1.12; in experiment [10], 0.236. The z-score in experiment [4] is 0.0882 (inactive).
Regarding `CCCCCCc1nc(-c2ccc(OC)nc2)cc2c1[Si](C(C)C)(C(C)C)OC2`, the composite z-score in [1] was 0.0342; in experiment [2], -0.251; in [3], -0.037; in experiment [5], -0.322; in experiment [6], -0.574; in experiment [7] it was -0.459. The composite z-score in [8] was -0.351; in [9] it was -0.329; in experiment [10] it was 0.96. Moreover, the z-score in experiment [4] is -0.589 (inactive).
For the molecule `O=C1O[C@@H](c2ccccc2)[C@@H](c2ccccc2)N2[C@@H](c3ccc(O)cc3)[C@]3(C(=O)Nc4ccc(C#CC5=CCCCC5)cc43)[C@@H](C(=O)N3CCCCCCC3)[C@H]12`, the composite z-score in experiment [1] is 1.6; in [2], 1.53; in experiment [3] it was 1.25; in [5], 0.66; in experiment [6] it was 1.29; in experiment [7] it was 0.623. The composite z-score in experiment [8] worked out at 1.35; in [9] it was 0.485; in experiment [10] it was 1.79. In addition, the z-score in [4] is -1.28 (inactive).
With `[N-]=[N+]=NCc1ccccc1C[C@@]1(C(=O)O)N=C(c2ccc(OCCCO)cc2)O[C@@H]1c1ccccc1CN=[N+]=[N-]`, the composite z-score in experiment [1] was 0.705; in experiment [2] it was 0.317; in [3] it was 0.779; in experiment [5] it was 1.15; in [6], 0.577; in experiment [7], -0.227. For the same molecule, the composite z-score in experiment [8] is 0.814; in [9] it was 0.31; in experiment [10] it was 0.69. For the same molecule, in experiment [4], the z-score was -0.806 (inactive).
`COCCOC(=O)N1C(=O)[C@@]2(c3cc(C#CC4(O)CCCCCC4)ccc31)[C@H](c1ccc(OCCO)cc1)N1[C@H](c3ccccc3)[C@H](c3ccccc3)OC(=O)[C@H]1[C@@H]2C(=O)N1CCCCCCC1`: the composite z-score in experiment [1] was 1.74; in experiment [2] it was 1.63; in [3], 0.965; in [5] it was 1.35; in [6], 1.32; in experiment [7], 0.825. Also, the composite z-score in experiment [8] was found to be 1.51; in [9], 0.988; in [10], 1.74. In addition, the z-score in experiment [4] is -1.55 (inactive).
As to `CC(C)(C)OC(=O)CC[C@]1(C(N)=O)N=C(c2ccc(OCCCO)cc2)O[C@H]1c1ccccc1CN=[N+]=[N-]`, the composite z-score is 1.62 in experiment [1]; 1.11 in experiment [2]; 1.2 in experiment [3]; 1.44 in experiment [5]; 1.28 in experiment [6]; -0.643 in [7]. Also, the composite z-score in experiment [8] is 0.0115; in experiment [9], -0.395; in [10] it was 0.0976. Also, in [4], the z-score is -0.26 (inactive).
For `C=CCNC(=O)[C@@H]1[C@H]2C(=O)O[C@H](c3ccccc3)[C@H](c3ccccc3)N2[C@H](c2ccc(O)cc2)[C@@]12C(=O)Nc1ccc(C#CC3(O)CCCCCC3)cc12`, the composite z-score is 1.1 in [1]; -0.0065 in experiment [2]; -0.0122 in experiment [3]; 0.746 in [5]; -0.206 in experiment [6]; 0.348 in experiment [7]. Further, the composite z-score in [8] was 0.196; in experiment [9], 0.446; in experiment [10] it was -0.195. In addition, in experiment [4], the z-score was 0.405 (inactive).
Consider `COc1ccc(NC(=O)O[C@H]2[C@H](OC(=O)Nc3ccc4c(c3)OCO4)[C@H](OC(=O)Nc3ccc4c(c3)OCO4)[C@@H](OC)O[C@@H]2CO)cc1`, for which the composite z-score in experiment [1] was 1.51; in experiment [2], 0.125; in experiment [3], 0.58; in experiment [5], 0.81; in [6], 1.23; in experiment [7], -0.385. For the same molecule, the values for the composite z-score in experiment [8], in experiment [9] and in experiment [10] were 0.59, 0.409 and 0.753, respectively. Besides, in experiment [4], the z-score was -0.213 (inactive).
With `CC(C)C[C@H]1NC(=O)[C@@H](C)NC(=O)[C@@]23C(=O)N[C@@H](Cc4ccccc4)C2[C@H](C)[C@@]2(C)O[C@H]2C3/C=C/C/C=C\CNC1=O` (stereo not given in full), the composite z-score in [1] was 1.13; in experiment [2] it was -0.334; in experiment [3] it was -0.585; in experiment [5], 0.509; in [6], -0.164; in experiment [7], 0.634. For the same molecule, the composite z-score in [8] was determined as 0.638; in experiment [9] it was 0.389; in [10], 1.29. The z-score in [4] is -0.0326 (inactive).
Consider `COc1ccc(CCNC(=O)[C@@H]2c3ccccc3C(=O)N(CC34CC5CC(CC(C5)C3)C4)[C@H]2c2ccc(CO)cc2)cc1`, for which the composite z-score in [1] was 0.959; in experiment [2], -0.0038; in experiment [3], 0.309; in experiment [5] it was 1.06; in experiment [6], 0.406; in [7], 0.277. Moreover, the composite z-score was 0.644 in experiment [8], 0.323 in experiment [9] and 0.64 in experiment [10]. In addition, the z-score in [4] was -1.02 (inactive).
`COC(=O)[C@@]1(Cc2ccc(F)cc2)[C@H]2c3cc(C(=O)N(C)C)n(CCn4cc([N+](=O)[O-])nc4C)c3C[C@H]2CN1C(=O)c1ccccc1`: the composite z-score in [1] is 0.445; in [2], 0.539; in [3] it was 0.648; in [5] it was -0.279; in experiment [6], 0.0339; in experiment [7] it was -0.0789. The composite z-score was -0.445 in experiment [8], -0.145 in experiment [9] and 0.894 in [10]. In [4], the z-score was 1.11 (inactive).

The record behind these values is PubChem BioAssay.
